# Data as given in PubChem BioAssay (EPA / NIEHS).
# Several values for one entry are separate records, joined by “and”; a condition that tells them apart may be missing. Equal entries are not always repeated. Inconclusive results are not listed. The source holds several records for some structures; these can differ, active in one and inactive in another. Activity calls are given as the source filed them. The calls were made as follows, unless noted: active = hit-call score of the fitted dose curve at least 0.9, where 1 is the maximum; inconclusive = response in the unintended direction; inactive = score below 0.9.
# Tests used:
# [1] = system: IYD (gene 389434); assay: CCTE_GLTED_hIYD: CCTE's human Iodotyrosine Deiodinase (xIYD) Inhibition Assay, Great Lakes Toxicology and Ecology Division (GLTED) Lab (AID 2284317);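 also: cell-free human IYD enzyme made in baculovirus insect cells; iodide freed from monoiodotyrosine measured by cerium arsenite color change at 420 nm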
# Outline: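 Cell-free; baculovirus/insect-cell hIYD + MIT substrate + chemical, 3 h. Dowex column cleanup, then Ce4+/As3+ Sandell-Kolthoff read at A420 nm. Triplicate plates; normalized to 3-nitro-L-tyrosine (positive) and DMSO/NaOH (solvent).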
# [2] = VALA_TUBHUV_Antagonist_TubuleLength: VALA Sciences human Umbilical Vein Endothelial Tubule Formation (TUBHUV) Antagonism Assay (AID 2284325)
# Outline: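 Tubule length was imaged via CD31 immunofluorescence after a further 3-day compound exposure in 10 ng/ml VEGF, following 3-day pre-culture of HUVEC with HDF at 1:3. Vehicle 0.1% DMSO; suramin (100 uM) inhibition control.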
# [3] = VALA_TUBIPS_Antagonist_CellCount: Viability Assessment in the VALA Sciences human iPS-derived Endothelial Tubule Formation (TUBIPS) Antagonism Assay (AID 2284335)
# Description: VALA_TUBIPS_Agonist is a cell-based, multiplexed assay that uses human iPS-derived endothelial cells (iPSC). Measurements were taken 72 hours after chemical dosing in a 96-well plate.VALA_TUBIPS_Antagonist_CellCount is the one of two assay components measured from the VALA_TUBIPS_Antagonist assay. It is designed to make measurements of viability, a form of viability reporter, as detected with fluorescence intensity signals by HCS Fluorescent Imaging technology. Data from the assay component VALA_TUBIPS_Antagonist_CellCount was analyzed at the endpoint, VALA_TUBIPS_Antagonist_CellCount, in the positive analysis fitting direction relative to DMSO as the negative control and baseline of activity. Using a type of viability reporter, loss-of-signal activity can be used to understand viability. To generalize the intended target to other relatable targets, this assay endpoint is annotated to the cell cycle intended target family, where the subfamily is cell count.
# This HUVEC-HDF assay was designed to detect chemical suppression of tubulogenesis, i.e. antagonism. To measure tubulogenesis antagonism, HUVEC cells were co-cultured with HDF cells at a 1:3 ratio for 3-days in 10 ng/ml VEGF (i.e., favorable conditions with growth factors), then changed to assay medium containing 10 ng/ml VEGF and ToxCast compounds for an additional 3-day period. […]
# [4] = VALA_TUBIPS_Agonist_CellCount: Viability Assessment in the VALA Sciences human iPS-derived Endothelial Tubule Formation (TUBIPS) Agonism Assay (AID 2284338)
# [5] = system: SERPINA7 (gene 6906); assay: CCTE_GLTED_hTBG: CCTE's human Thyroxine-binding Globulin (TBG) Inhibition Assay, Great Lakes Toxicology and Ecology Division (GLTED) Lab (AID 2284343);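 also: active chemicals lower fluorescence versus DMSO baseline by displacing probe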
# Outline: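 Fluorescence (ex 380/em 475) reports ANSA displaced from human TBG after a 2 h incubation with test chemical, without cells. Loss of signal indicates displacement, with DMSO serving as baseline.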
# [6] = IUF_NPC1_cytotoxicity_72hr: Cytotoxicity Assessment at 72 hours in the Leibniz Research Institute for Environmental Medicine (IUF) Neural Progenitor Cell Proliferation Assay (NPC1) (AID 2284332);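 also: rising LDH signal means more cytotoxicity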
# Outline: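 LDH in supernatant, resazurin→resorufin fluorescence (RFU), 72 h exposure, no re-dosing. Cells: primary hNPC spheres, one per well, EGF+FGF medium, 37C/5% CO2, pH 7.2-7.6. Fit: positive direction vs baseline and dynamic range.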
# [7] = CCTE_Mundy_HCI_iCellGluta_NOG_NeuronCount: CCTE's Neurite Outgrowth Assay in iCellGluta cells for Neuron Count, Mundy Lab (AID 2284340);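 also: cells fixed about 48 h after compound addition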
# Outline: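 Neuron count read by automated high-content imaging of Hoechst 33342 and betaIII-tubulin/Alexa Fluor-488 labelling in human iPSC glutamatergic neurons. Activity fitted relative to DMSO.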
# [8] = CCTE_Mundy_HCI_iCellGluta_NOG_NeuriteCount: CCTE's Neurite Outgrowth Assay in iCellGluta cells for Neurite Count, Mundy Lab (AID 2284342);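 also: chemical exposure about 48 hours starting 2 hours after plating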
# [9] = VALA_TUBIPS_Antagonist_TubuleLength: VALA Sciences human iPS-derived Endothelial Tubule Formation (TUBIPS) Antagonist Assay (AID 2284313)
# Outline: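 Tubule length was quantified by high-content imaging of CD31- and nuclear-stained cells, with 0.1% DMSO as neutral and 100 uM suramin as inhibition control. Compounds were applied for 3 days, in 10 ng/ml VEGF, to cultures pre-grown 3 days.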
# [10] = VALA_MIGHUV2_WoundArea: VALA Sciences human Umbilical Vein Endothelial Cell Migration (MIGHUV) Assay, Area of Scratch Wound after Recovery (AID 2284316)
# Outline: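 Wound-area endpoint read by fluorescence imaging of Hoechst-stained nuclei after a 24 h recovery period following scratch of HUVEC monolayers (9000 cells/well). Chemicals dosed within 30 min post-scratch, triplicate 6-point series, 0.1% DMSO vehicle; Cytochalasin D positive control.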
# [11] = system: TTR (gene 7276); assay: CCTE_GLTED_hTTR_0.5uM: CCTE's human Transthyretin (hTTR) Inhibition Assay, with 0.5uM TTR, Great Lakes Toxicology and Ecology Division (GLTED) Lab (AID 2284320; active = hit-call score of the fitted dose curve at least 0.9, where 1 is the maximum; inactive = score below 0.9)
# Outline: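 Probe (ANSA) displacement from 0.5 uM human transthyretin was followed by fluorescence (ex 380, em 475) after a 2 h incubation with chemical. Activity was scored as signal loss and fitted positively relative to DMSO.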
# [12] = VALA_MIGHUV1_ScratchOnly_WoundArea: VALA Sciences human Umbilical Vein Endothelial Cell Migration (MIGHUV) Assay, Area of Scratch Wound Inhibited Recovery (AID 2284336)
# Outline: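 Wound area remaining after 24 h recovery imaged by Hoechst nuclear fluorescence in scratched HUVEC cultures, chemicals added within 30 min of scratching across a 6-point series. Gain of signal fitted against 0.1% DMSO; cytochalasin D positive control.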
# [13] = Tanguay_ZF_120hpf_MO24: Oregon State University Tanguay Lab 24 Hour Post-fertilization zebrafish Assay for Mortality (AID 2284389; active = hit-call score of the fitted dose curve at least 0.9, where 1 is the maximum; inactive = score below 0.9)
# Outline: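 Embryo death at 24 hpf was recorded as present or absent in Tropical 5D zebrafish, dechorionated at 4 hpf and dosed statically from 6 hpf (28C, 0.64% DMSO); 5 uM trimethyltin chloride served as positive control.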
# [14] = CCTE_Deisenroth_5AR_NBTE_donor: CCTE's 5alpha-reductase NanoBRET Target Engagement Assay […], Deisenroth Lab (AID 2284319; active = hit-call score of the fitted dose curve at least 0.9, where 1 is the maximum; inactive = score below 0.9); details: actives raise or lower the signal
# Outline: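 HEK293T cells were reverse transfected with an SRD5A2-NanoLuc vector for 20 h, exposed to test chemical (8 points, 10 nM - 29.9 uM) for 3 h, then testosterone tracer for 2 h more. Donor luminescence (460 nm) was read; bidirectional fit versus DMSO.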
# [15] = CCTE_Deisenroth_5AR_NBTE_acceptor: CCTE's 5alpha-reductase NanoBRET Target Engagement Assay - Autofluorescence Screen, Deisenroth Lab (AID 2284321; active = hit-call score of the fitted dose curve at least 0.9, where 1 is the maximum; inactive = score below 0.9;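 also: compound fluorescence in the acceptor channel under 460 nm excitation flags autofluorescence artifacts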); details: actives raise or lower the signal
# Outline: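 Autofluorescence counter-screen: chemicals at an assumed nominal 100 uM in DMSO were scanned in three independent runs with 460 nm excitation. Gain or loss of acceptor signal was fitted bidirectionally against DMSO.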
# [16] = system: SRD5A2 (gene 6716); assay: CCTE_Deisenroth_5AR_NBTE_ratio: CCTE's 5alpha-reductase NanoBRET Target Engagement Assay - Ratio, Deisenroth Lab (AID 2284322; active = hit-call score of the fitted dose curve at least 0.9, where 1 is the maximum; inactive = score below 0.9); details: actives raise or lower the signal
# Outline: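 SRD5A2-NanoLuc HEK293T; cmpd 10 nM-29.9 uM, 3 h preinc + testosterone tracer 2 h; NanoBRET ratio 650/460; bidirectional fit vs DMSO.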
# [17] = CCTE_Deisenroth_H295R-HTRF_384WELL_ESTRADIOL: CCTE's H295R-HTRF Assay Evaluation of Estradiol Concentration, Deisenroth Lab (AID 2284361; active = hit-call score of the fitted dose curve at least 0.9, where 1 is the maximum; inactive = score below 0.9); details: actives raise or lower the signal
# Outline: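 Estradiol secreted into medium by H295R adrenocortical cells, quantified by HTRF after 48 h dosing over a nine-point 0.001 - 100 uM final range; gain or loss versus DMSO. Parallel ATP-luminescence viability readout; n=5 experiments.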
# [18] = CCTE_Deisenroth_H295R-HTRF_384WELL_TESTOSTERONE: CCTE's H295R-HTRF Assay Evaluation of Testosterone Concentration, Deisenroth Lab (AID 2284373; active = hit-call score of the fitted dose curve at least 0.9, where 1 is the maximum; inactive = score below 0.9); details: actives raise or lower the signal
# Outline: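 H295R cells were acclimated 24 h, then exposed 48 h to nine concentrations (0.001–100 uM final) in technical triplicate, n=5. Testosterone in conditioned medium was measured by HTRF (em 620/665 nm). Fitting was bidirectional versus DMSO; CellTiter-Glo viability ran on the same plates.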
# [19] = CCTE_Deisenroth_H295R-HTRF_384WELL_CTOX: Cytotoxicity Assessment in CCTE's H295R-HTRF Assay, Deisenroth Lab (AID 2284380)
# Outline: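 Luminescent ATP viability readout (CellTiter-Glo 2.0), multiplexed on plates used for hormone sampling, after 48 h chemical exposure. Human H295R cells; final concentrations 0.001–100 uM in nine steps, technical triplicates, five experiments; DMSO baseline.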
smiles,measurement,setting,value
Oc1cc(Cl)ccc1Oc1ccc(Cl)cc1Cl,AC50,[1],37.2 µM (active) and 55.2 µM (active) and 24.3 µM (active)
same,outcome,[2],inactive
same,AC50,[3],0.00562 µM (active)
same,AC50,[4],7.53 µM (active)
same,AC50,[5],0.154 µM (active)
CC[C@H](C)[C@H]1O[C@]2(C=C[C@@H]1C)C[C@@H]1C[C@@H](C/C=C(\C)[C@@H](O[C@H]3C[C@H](OC)[C@@H](O[C@H]4C[C@H](OC)[C@@H](O)[C@H](C)O4)[C@H](C)O3)[C@@H](C)/C=C/C=C3\CO[C@@H]4[C@H](O)C(C)=C[C@@H](C(=O)O1)[C@]34O)O2 (tested in a mixture with another compound),outcome,[6],inactive
same,AC50,[7],3.77 µM (active)
same,AC50,[8],3.36 µM (active)
C[C@H]1[C@H](c2ccc(Cl)cc2)SC(=O)N1C(=O)NC1CCCCC1,AC50,[5],2.63 µM (active)
O=S(=O)(O)C(F)(F)C(F)(F)C(F)(F)C(F)(F)C(F)(F)C(F)(F)C(F)(F)C(F)(F)F,outcome,[9],inactive
same,outcome,[10],inactive
same,AC50,[1],59 µM (active) and 90.4 µM (active)
same,outcome,[1],inactive
same,AC50,[11],489 nM (active) and 455 nM (active)
same,AC50,[6],3.31 µM (active)
same,outcome,[6],inactive
same,outcome,[3],inactive
same,outcome,[12],inactive
same,outcome,[4],inactive
same,outcome,[7],inactive
same,outcome,[8],inactive
same,outcome,[13],inactive
Oc1ccc(Cl)cc1Cc1ccccc1,AC50,[5],1.07 µM (active)
CC(C)OC(=O)Nc1cccc(Cl)c1,AC50,[5],34.7 µM (active)
CCCN(CCC)c1c([N+](=O)[O-])cc(C(F)(F)F)cc1[N+](=O)[O-],outcome,[14],inactive
same,outcome,[15],inactive
same,outcome,[16],inactive
same,AC50,[5],5.16 µM (active)
COP(=O)(OC)OC=C(Cl)Cl,outcome,[6],inactive
same,outcome,[7],inactive
same,AC50,[8],49 µM (active)
Clc1ccccc1-c1nnc(-c2ccccc2Cl)nn1,AC50,[5],0.23 µM (active)
O=[N+]([O-])/N=C1\NCCN1Cc1ccc(Cl)nc1,outcome,[14],inactive
same,outcome,[15],inactive
same,outcome,[16],inactive
same,outcome,[6],inactive
same,outcome,[7],inactive
same,outcome,[8],inactive
CCN(CC)C(=O)SCc1ccc(Cl)cc1,AC50,[5],22.4 µM (active)
O=C(O)C(F)(F)C(F)(F)C(F)(F)C(F)(F)C(F)(F)C(F)(F)C(F)(F)F,AC50,[11],450 nM (active) [middle of 4 runs]
same,outcome,[6],inactive
same,outcome,[7],inactive
same,outcome,[8],inactive
same,outcome,[13],inactive
COP(=S)(OC)Oc1ccc([N+](=O)[O-])cc1,outcome,[6],inactive
same,outcome,[7],inactive
same,AC50,[8],23.4 µM (active)
O=C(O)CCCOc1ccc(Cl)cc1Cl,AC50,[5],20.7 µM (active)
CC(C)(C)C(O)/C(=C\c1ccc(Cl)cc1Cl)n1cncn1 (stereo not drawn),AC50,[5],30.8 µM (active)
O=C(O)COc1ccc(Cl)cc1Cl,outcome,[6],inactive
same,outcome,[8],inactive
O=C1c2ccccc2C(=O)N1SC(Cl)(Cl)Cl,outcome,[14],inactive
same,outcome,[15],inactive
same,outcome,[16],inactive
CC(C)(C)C(O)C(Oc1ccc(Cl)cc1)n1cncn1 (stereo not drawn),outcome,[17],inactive
same,outcome,[18],inactive
same,outcome,[19],inactive
C#CCN1C(=O)COc2cc(F)c(N3C(=O)C4=C(CCCC4)C3=O)cc21,AC50,[5],8.38 µM (active)
